Test results taken from PubChem BioAssay.
Calls of active or inactive are those of the source. Unless noted, no rule for the calls is given here.

Legend:
[1] = A549 cell viability effects, profiling panel, calcein-AM fluorescence, 48 h, basal (AID 1162); settings: higher = more signal; also: test concentration not given here
[2] = adipocyte viability effects, profiling panel, cell-based, 3T3-L1 adipocytes, calcein-AM fluorescence, 48 h, basal (AID 1163); settings: 3T3-L1 adipocytes viability, higher = more signal; also: test concentration not given here
[3] = HepG2 cell viability effects, profiling panel, calcein-AM fluorescence, 48 h, basal (AID 1164); settings: higher = more signal; also: test concentration not given here
[4] = MM1S cell viability effects, profiling panel, calcein-AM fluorescence, 48 h, basal (AID 1165); settings: higher = more signal;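 also: viability of MM1S multiple myeloma cells under basal unstimulated conditions; test concentration not given here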
[5] = basal RPMI8226 viability, no added stimulus, profiling panel, cell-based, calcein-AM fluorescence, 48 h, PK04 Diversity Set (AID 1166); settings: RPMI8226 myeloma viability, higher = more signal;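 also: cells grown under basal conditions without added stimulus; test concentration not given here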
[6] = basal HepG2 mitochondrial membrane potential changes, profiling panel, cell-based, JC-1 fluorescence, 24 h, 100 nL compound (AID 1167); settings: higher = more signal; also: test concentration not given here
[7] = basal 3T3-L1 adipocyte mitochondrial potential changes, profiling panel, cell-based, JC-1 fluorescence, 3T3-L1 adipocytes, 24 h, 100 nL compound (AID 1168); settings: JC-1 mitochondrial fluorescence, higher = more signal, called active from +8 up or from −8 down; also: test concentration not given here
[8] = basal RPMI8226 mitochondrial membrane potential changes, profiling panel, cell-based, JC-1 fluorescence, 24 h, 100 nL compound (AID 1169); settings: RPMI8226 myeloma, JC-1 mitochondrial potential fluorescence, higher = more signal; also: test concentration not given here
[9] = basal MM1S mitochondrial membrane potential changes, profiling panel, cell-based, JC-1 fluorescence, 24 h, 100 nL compound (AID 1170); settings: higher = more signal; also: test concentration not given here
[10] = A549 lung cancer cell viability effects, profiling panel, resazurin fluorescence, 24 h, PK04 Diversity Set (AID 1171); settings: higher = more signal, called active from +8 up or from −8 down; also: test concentration not given here
[11] = HepG2 liver cancer cell viability effects, profiling panel, resazurin fluorescence, 24 h, PK04 Diversity Set (AID 1172); settings: higher = more signal; also: test concentration not given here
[12] = basal S. cerevisiae growth modulation, no modifier, primary screen, OD600, strain BY4716, 24 h, basal condition (AID 1173); settings: OD600, 24 h, higher = more signal, called active from +8 up or from −8 down
[13] = MM1S myeloma cell viability, profiling panel, resazurin fluorescence, basal, 24 h, PK04 Diversity Set (AID 1174); settings: higher = more signal, called active from +8 up or from −8 down;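 also: MM1S multiple myeloma cell line; test concentration not given here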
[14] = molecular target: Dihydroorotate dehydrogenase (quinone), mitochondrial (Plasmodium falciparum (isolate 3D7)) (UniProt Q08210); assay: PfDHODH enzyme inhibitors, primary screen, biochemical, C-terminal His tag, absorbance 600 nm (AID 1175); settings: DCIP absorbance 600 nm, higher = more signal, called active from +8 up or from −8 down;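 also: recombinant parasite enzyme with a five histidine tag at its C terminus; test concentration not given here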
Chain of Dihydroorotate dehydrogenase (quinone), mitochondrial (Plasmodium falciparum (isolate 3D7)) (Q08210 whole entry, looked up): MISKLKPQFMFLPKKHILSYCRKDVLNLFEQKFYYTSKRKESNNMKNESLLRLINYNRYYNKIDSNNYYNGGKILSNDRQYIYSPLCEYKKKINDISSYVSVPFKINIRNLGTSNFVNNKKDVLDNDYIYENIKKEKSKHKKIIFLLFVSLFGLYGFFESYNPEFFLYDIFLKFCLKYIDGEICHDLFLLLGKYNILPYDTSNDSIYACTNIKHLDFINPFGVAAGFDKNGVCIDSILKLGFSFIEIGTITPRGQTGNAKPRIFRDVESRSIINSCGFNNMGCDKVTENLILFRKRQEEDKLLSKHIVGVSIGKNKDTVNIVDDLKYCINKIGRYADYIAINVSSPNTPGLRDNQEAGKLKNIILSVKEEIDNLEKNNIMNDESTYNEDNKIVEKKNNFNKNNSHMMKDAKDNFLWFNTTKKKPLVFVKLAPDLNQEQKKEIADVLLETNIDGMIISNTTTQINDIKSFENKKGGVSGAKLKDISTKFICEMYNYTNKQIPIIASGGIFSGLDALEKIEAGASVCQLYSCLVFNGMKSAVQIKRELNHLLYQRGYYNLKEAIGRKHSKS

[15] = P. aeruginosa biofilm formation inhibitors, primary screen, strain PAO1, LB-PBS medium, absorbance 600 nm (AID 1176); also: test concentration not given here; settings: P. aeruginosa PAO1 growth/biofilm, A600, 12 h; higher = more signal
[16] = S. cerevisiae RM11-1a growth modifiers, primary screen, strain RM11-1a, OD600, basal, 24 h (AID 1177); settings: OD600, 24 h, higher = more signal, called active from +8 up or from −8 down;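 also: cultures grown under basal conditions with no added stressor; test concentration not given here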
[17] = E. coli acrAB mutant growth effects, primary screen, E. coli filamentation inducers, strain DRC39, OD650, 24 h (AID 1178); settings: higher = more signal, called active from +8 up or from −8 down;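 also: growth measured as culture turbidity by optical density at 650 nm; test concentration not given here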
[18] = E. coli acrAB mutant growth effects, primary screen, E. coli filamentation inducers, strain DRC39, OD650, 48 h (AID 1179);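 also: screen aims at cell division blockers that make cells filament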; settings: E. coli DRC39 delta-acrAB growth, higher = more signal, called active from +8 up or from −8 down
[19] = RPMI8226 myeloma cell viability, profiling panel, resazurin fluorescence, basal, 24 h, PK04 Diversity Set (AID 1180); settings: higher = more signal;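 also: RPMI8826 multiple myeloma cell line at 5000 cells per well; test concentration not given here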
[20] = molecular target: E3 ubiquitin-protein ligase XIAP (Homo sapiens) (UniProt P98170); assay: XIAP binders, primary screen, biophysical, small-molecule microarray, fluorescence 635 nm (AID 1181); settings: small-molecule microarray binding, higher = more signal;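 also: score merges 667 nm emission and signal to noise over triplicate slides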
Chain of E3 ubiquitin-protein ligase XIAP (Homo sapiens) (P98170 whole entry, looked up): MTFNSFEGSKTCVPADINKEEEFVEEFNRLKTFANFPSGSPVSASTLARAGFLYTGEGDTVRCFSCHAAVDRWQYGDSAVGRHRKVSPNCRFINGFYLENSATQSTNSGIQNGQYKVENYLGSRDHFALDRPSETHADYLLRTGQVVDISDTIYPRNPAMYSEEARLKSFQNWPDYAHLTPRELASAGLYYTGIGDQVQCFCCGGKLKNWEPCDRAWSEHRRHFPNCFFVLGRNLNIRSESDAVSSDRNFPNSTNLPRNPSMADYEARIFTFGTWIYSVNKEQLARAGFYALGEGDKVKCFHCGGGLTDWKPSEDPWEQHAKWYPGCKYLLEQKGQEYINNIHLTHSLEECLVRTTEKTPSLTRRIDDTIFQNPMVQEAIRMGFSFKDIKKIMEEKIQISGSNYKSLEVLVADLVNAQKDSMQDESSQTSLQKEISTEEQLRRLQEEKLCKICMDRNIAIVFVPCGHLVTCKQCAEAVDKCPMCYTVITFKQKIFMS

For `CN1C(=O)C2C=CC(C(O)c3ccccn3)N(N(c3ccccc3)c3ccccc3)C2C1=O` (stereo not given), the z-score [1] was -0.711, the z-score [2] was -1.63 and the z-score [3] was -0.108. It also gave a z-score [4] of 0.0262, a z-score [5] of -0.771 and a z-score [6] of -1.53. For the same compound, the z-score [7] was -0.695 (inactive), the z-score [8] was 0.305 and the z-score [9] was -0.468. The z-score [10] was -0.859 (inactive), the z-score [11] was -1.15 and the z-score [12] was 0.527 (inactive). The z-score [13] was -0.555 (inactive), the composite z-score [14] was 0.464 (inactive) and the z-score [15] was 1.01 (inactive). For the same compound, the z-score [16] was 0.429 (inactive), the z-score [17] was -0.155 (inactive) and the z-score [18] was -0.38 (inactive). For the same compound, the z-score [19] was -0.368 and the composite z-score [20] was 0.304.

In the case of `COC(=O)[C@@]1(Cc2ccc(F)cc2)[C@H]2c3cc(C(=O)N4CCCC4)n(CCc4ccc(O)c(O)c4)c3C[C@H]2CN1C(=O)c1ccccc1`, the z-score [1] is reported as 0.863, the z-score [2] is reported as -0.0428 and the z-score [3] is reported as 0.609. For the same compound, the z-score [4] was -3.48, the z-score [5] was -4.2 and the z-score [6] was 0.54. For the same compound, the z-score [7] was -0.461 (inactive), the z-score [8] was -0.788 and the z-score [9] was -1.59. For the same compound, the z-score [10] was 0.0195 (inactive), the z-score [11] was -1.48 and the z-score [12] was 1.78 (inactive). For the same compound, the z-score [13] was -1.07 (inactive), the composite z-score [14] was -0.0926 (inactive) and the z-score [15] was 1.78 (inactive). The z-score [16] was 1.78 (inactive), the z-score [17] was -0.265 (inactive) and the z-score [18] was -0.177 (inactive). The z-score [19] was -0.795 and the composite z-score [20] was 0.32.

`[N-]=[N+]=Nc1ccccc1[C@@H]1OC(c2ccc(OCCCO)cc2)=N[C@]1(Cc1ccccc1)C(=O)NCC(O)CO` (stereo not given in full) showed a z-score [1] of -0.828, a z-score [2] of 0.509 and a z-score [3] of -0.306. It also gave a z-score [4] of -1.94, a z-score [5] of -1.81 and a z-score [6] of 0.307. For the same compound, the z-score [7] was 0.778 (inactive), the z-score [8] was -1.15 and the z-score [9] was -0.318. The z-score [10] was -0.545 (inactive), the z-score [11] was 0.0381 and the z-score [12] was -2.75 (inactive). The z-score [13] was -0.53 (inactive), the composite z-score [14] was 0.255 (inactive) and the z-score [15] was -0.291 (inactive). The z-score [16] was 1.06 (inactive), the z-score [17] was 2.24 (inactive) and the z-score [18] was 0.783 (inactive). The z-score [19] was -0.71 and the composite z-score [20] was 0.366.

`COC(=O)[C@@]1(Cc2ccccc2)[C@@H]2C(=CC(=O)[C@H]2CC(=O)C(=O)N(C)C)CN1C(=O)c1ccccc1` gave a z-score [1] of 0.349, a z-score [2] of 0.108 and a z-score [3] of 0.11. It also gave a z-score [4] of -2.52, a z-score [5] of -1.81 and a z-score [6] of 2.58. For the same compound, the z-score [7] was -0.0995 (inactive), the z-score [8] was -0.791 and the z-score [9] was -2.68. For the same compound, the z-score [10] was -1.11 (inactive), the z-score [11] was -1.24 and the z-score [12] was 0.292 (inactive). The z-score [13] was -5.19 (inactive), the composite z-score [14] was -0.435 (inactive) and the z-score [15] was -0.0856 (inactive). The z-score [16] was -0.224 (inactive), the z-score [17] was 0.677 (inactive) and the z-score [18] was -0.0631 (inactive). For the same compound, the z-score [19] was -5.21 and the composite z-score [20] was 0.0239.

For `COC(=O)[C@@]1(Cc2ccc(OC)cc2)[C@H]2c3cc(C(=O)N4CCCC4)n(Cc4cccc5ccccc45)c3C[C@H]2CN1C(=O)c1ccccc1`, the z-score [1] was -0.249, the z-score [2] was -0.305 and the z-score [3] was 1.39. The z-score [4] was -0.47, the z-score [5] was -0.718 and the z-score [6] was 2.15. The z-score [7] was -0.198 (inactive), the z-score [8] was -0.427 and the z-score [9] was -1.26. The z-score [10] was -0.506 (inactive), the z-score [11] was -0.18 and the z-score [12] was 1.07 (inactive). For the same compound, the z-score [13] was -0.619 (inactive), the composite z-score [14] was 0.237 (inactive) and the z-score [15] was -0.362 (inactive). For the same compound, the z-score [16] was 1.08 (inactive), the z-score [17] was 0.24 (inactive) and the z-score [18] was 0.277 (inactive). The z-score [19] was 0.0686 and the composite z-score [20] was 0.5.

Compound `CC(C)N1C(=O)C[C@@](C(=O)NCCCN(C)C)(c2ccc([N+](=O)[O-])cc2)[C@H]1c1ccc(CO)cc1` has a z-score [1] of 0.173, a z-score [2] of 0.165 and a z-score [3] of -0.093. The z-score [4] was -0.367, the z-score [5] was 0.768 and the z-score [6] was -0.459. The z-score [7] was -1.18 (inactive), the z-score [8] was 0.701 and the z-score [9] was 0.169. The z-score [10] was -0.28 (inactive), the z-score [11] was 0.0314 and the z-score [12] was -0.67 (inactive). For the same compound, the z-score [13] was -1.21 (inactive), the composite z-score [14] was 0.352 (inactive) and the z-score [15] was 0.745 (inactive). For the same compound, the z-score [16] was -0.379 (inactive), the z-score [17] was -0.328 (inactive) and the z-score [18] was -1.02 (inactive). For the same compound, the z-score [19] was -0.198 and the composite z-score [20] was -0.267.

`CC[C@H]1C2=C3C(CC[C@H]4C(OCc5ccc(F)cc5C(F)(F)F)OC[C@](C)([C@@H]34)N(C(=O)OC(C)(C)C)C2)C(COC)C1COC` (stereo not given in full) gave a z-score [1] of -0.266, a z-score [2] of -0.851 and a z-score [3] of 0.309. For the same compound, the z-score [4] was 0.0661, the z-score [5] was -0.307 and the z-score [6] was 1.38. For the same compound, the z-score [7] was -0.159 (inactive), the z-score [8] was -0.182 and the z-score [9] was -1.53. The z-score [10] was -0.515 (inactive), the z-score [11] was -0.983 and the z-score [12] was 0.9 (inactive). For the same compound, the z-score [13] was -1.31 (inactive), the composite z-score [14] was -0.0058 (inactive) and the z-score [15] was -0.126 (inactive). For the same compound, the z-score [16] was 0.628 (inactive), the z-score [17] was -0.543 (inactive) and the z-score [18] was 0.0886 (inactive). It also gave a z-score [19] of -0.932 and a composite z-score [20] of -0.0838.

With `CC=CC(O)C1C=CC2C(=O)N(c3ccccc3)C(=O)C2N1Nc1ccccc1F` (stereo not given) the z-score [1] was -1.68, the z-score [2] was -0.161 and the z-score [3] was -0.182. The z-score [4] was 0.807, the z-score [5] was -1.85 and the z-score [6] was -0.866. The z-score [7] was -0.961 (inactive), the z-score [8] was 0.367 and the z-score [9] was -0.254. For the same compound, the z-score [10] was -0.548 (inactive), the z-score [11] was -0.471 and the z-score [12] was -0.383 (inactive). For the same compound, the z-score [13] was -0.424 (inactive), the composite z-score [14] was -0.813 (inactive) and the z-score [15] was 1.21 (inactive). The z-score [16] was 0.503 (inactive), the z-score [17] was -0.382 (inactive) and the z-score [18] was -0.279 (inactive). It also gave a z-score [19] of -0.788 and a composite z-score [20] of 0.181.

`CCOC(=O)C1=CC[C@@H](c2ccc(OCc3ccccc3)c(OC)c2)N(S(=O)(=O)c2ccc(C)cc2)[C@H]1c1ccc(SC)cc1` showed a z-score [1] of -0.568, a z-score [2] of 0.211 and a z-score [3] of 0.355. For the same compound, the z-score [4] was -0.821, the z-score [5] was -0.906 and the z-score [6] was 1.37. For the same compound, the z-score [7] was -1.14 (inactive), the z-score [8] was 0.419 and the z-score [9] was -0.598. The z-score [10] was 1.33 (inactive), the z-score [11] was 0.579 and the z-score [12] was 0.49 (inactive). The z-score [13] was -0.107 (inactive), the composite z-score [14] was -0.322 (inactive) and the z-score [15] was 1.64 (inactive). The z-score [16] was -0.759 (inactive), the z-score [17] was -0.286 (inactive) and the z-score [18] was -0.361 (inactive). For the same compound, the z-score [19] was -0.455 and the composite z-score [20] was 0.307.
